Targets with the largest changes are over-represented here; the source holds about 21,000 in all.
Compound: CC1Cc2ccccc2N1C(=O)C1CCCN(C1)C(=O)CCl (mixture of isomers) [TRIM25 ligand 11 (diastereomer mixture)]
Test: probe-labelled cysteine peptide fold change vs DMSO (competition) (log2 fold change); higher = less target engagement (more negative = stronger competition)
Conditions: THP-1, incubation time: 4 h
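Further: competitive chemoproteomic profiling in live THP-1 cells with an iodoacetamide desthiobiotin (IA-DTB) probe, comparing probe-labelled peptide intensities in compound-treated cells against DMSO-treated controls.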

Chain of UniProt Q96SD1 (Q96SD1 whole entry, looked up): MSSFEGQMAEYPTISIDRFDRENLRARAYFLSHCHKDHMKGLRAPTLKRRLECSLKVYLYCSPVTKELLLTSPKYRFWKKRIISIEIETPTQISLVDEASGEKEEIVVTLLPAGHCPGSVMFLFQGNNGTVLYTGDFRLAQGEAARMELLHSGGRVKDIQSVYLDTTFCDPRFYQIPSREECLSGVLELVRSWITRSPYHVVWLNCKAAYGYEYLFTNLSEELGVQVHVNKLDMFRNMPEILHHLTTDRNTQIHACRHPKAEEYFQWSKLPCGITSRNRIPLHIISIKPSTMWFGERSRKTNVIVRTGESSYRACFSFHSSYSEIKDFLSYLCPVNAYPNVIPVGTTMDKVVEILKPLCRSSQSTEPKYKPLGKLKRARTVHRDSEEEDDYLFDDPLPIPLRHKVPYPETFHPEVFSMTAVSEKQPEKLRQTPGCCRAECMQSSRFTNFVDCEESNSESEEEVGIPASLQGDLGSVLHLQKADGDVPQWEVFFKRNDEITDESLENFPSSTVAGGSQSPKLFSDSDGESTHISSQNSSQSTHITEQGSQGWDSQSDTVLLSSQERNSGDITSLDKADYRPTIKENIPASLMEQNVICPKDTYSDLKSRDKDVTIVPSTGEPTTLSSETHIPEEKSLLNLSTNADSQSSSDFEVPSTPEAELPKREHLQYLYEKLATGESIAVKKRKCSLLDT
Chain of UniProt Q9NR30 (Q9NR30 whole entry, looked up): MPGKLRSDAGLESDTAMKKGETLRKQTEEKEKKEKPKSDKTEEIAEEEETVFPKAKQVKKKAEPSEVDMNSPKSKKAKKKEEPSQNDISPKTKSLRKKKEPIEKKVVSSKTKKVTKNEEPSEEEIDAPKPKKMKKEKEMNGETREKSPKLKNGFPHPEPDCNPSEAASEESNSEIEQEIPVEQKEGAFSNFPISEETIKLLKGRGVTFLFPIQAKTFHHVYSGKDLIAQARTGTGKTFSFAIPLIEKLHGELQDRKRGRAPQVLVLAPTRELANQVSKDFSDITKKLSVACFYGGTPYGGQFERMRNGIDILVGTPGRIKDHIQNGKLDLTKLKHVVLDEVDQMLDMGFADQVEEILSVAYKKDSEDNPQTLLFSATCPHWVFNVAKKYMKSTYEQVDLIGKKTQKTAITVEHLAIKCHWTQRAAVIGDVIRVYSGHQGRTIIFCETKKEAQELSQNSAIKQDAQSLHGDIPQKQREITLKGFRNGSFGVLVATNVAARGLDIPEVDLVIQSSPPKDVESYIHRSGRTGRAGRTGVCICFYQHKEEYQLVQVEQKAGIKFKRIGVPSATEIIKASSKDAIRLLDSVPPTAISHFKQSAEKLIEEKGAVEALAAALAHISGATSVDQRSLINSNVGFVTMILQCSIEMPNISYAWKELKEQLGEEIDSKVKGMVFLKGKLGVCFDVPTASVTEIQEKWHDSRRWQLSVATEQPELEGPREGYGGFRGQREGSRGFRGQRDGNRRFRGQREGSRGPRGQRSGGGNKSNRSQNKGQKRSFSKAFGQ
Chain of UniProt Q9UJW0 (Q9UJW0 whole entry, looked up): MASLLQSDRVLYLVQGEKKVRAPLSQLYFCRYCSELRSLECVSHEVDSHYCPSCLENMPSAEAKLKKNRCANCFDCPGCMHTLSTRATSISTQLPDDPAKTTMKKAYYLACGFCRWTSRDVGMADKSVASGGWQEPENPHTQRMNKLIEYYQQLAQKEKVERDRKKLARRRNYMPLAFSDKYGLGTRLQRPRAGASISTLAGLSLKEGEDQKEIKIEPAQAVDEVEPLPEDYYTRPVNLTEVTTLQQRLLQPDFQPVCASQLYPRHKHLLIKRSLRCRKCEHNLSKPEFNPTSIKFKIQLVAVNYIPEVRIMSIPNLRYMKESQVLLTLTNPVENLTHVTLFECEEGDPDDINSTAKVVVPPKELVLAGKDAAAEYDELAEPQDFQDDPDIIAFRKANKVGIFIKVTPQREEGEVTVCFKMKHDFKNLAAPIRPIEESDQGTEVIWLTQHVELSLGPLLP
Chain of UniProt P31146 (P31146 whole entry, looked up): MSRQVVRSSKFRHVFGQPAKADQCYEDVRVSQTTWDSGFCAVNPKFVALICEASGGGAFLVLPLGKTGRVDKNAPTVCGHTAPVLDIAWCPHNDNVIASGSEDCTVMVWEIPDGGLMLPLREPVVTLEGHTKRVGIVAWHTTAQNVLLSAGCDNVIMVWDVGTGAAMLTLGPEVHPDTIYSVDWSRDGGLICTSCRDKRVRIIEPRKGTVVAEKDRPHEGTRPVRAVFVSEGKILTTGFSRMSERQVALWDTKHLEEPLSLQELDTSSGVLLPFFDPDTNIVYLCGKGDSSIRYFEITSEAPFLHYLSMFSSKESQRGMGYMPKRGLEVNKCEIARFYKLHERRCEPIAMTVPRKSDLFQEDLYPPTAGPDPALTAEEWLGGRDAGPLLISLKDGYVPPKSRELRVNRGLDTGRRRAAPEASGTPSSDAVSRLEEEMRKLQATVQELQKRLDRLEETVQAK
Chain of UniProt O95786 (O95786 whole entry, looked up): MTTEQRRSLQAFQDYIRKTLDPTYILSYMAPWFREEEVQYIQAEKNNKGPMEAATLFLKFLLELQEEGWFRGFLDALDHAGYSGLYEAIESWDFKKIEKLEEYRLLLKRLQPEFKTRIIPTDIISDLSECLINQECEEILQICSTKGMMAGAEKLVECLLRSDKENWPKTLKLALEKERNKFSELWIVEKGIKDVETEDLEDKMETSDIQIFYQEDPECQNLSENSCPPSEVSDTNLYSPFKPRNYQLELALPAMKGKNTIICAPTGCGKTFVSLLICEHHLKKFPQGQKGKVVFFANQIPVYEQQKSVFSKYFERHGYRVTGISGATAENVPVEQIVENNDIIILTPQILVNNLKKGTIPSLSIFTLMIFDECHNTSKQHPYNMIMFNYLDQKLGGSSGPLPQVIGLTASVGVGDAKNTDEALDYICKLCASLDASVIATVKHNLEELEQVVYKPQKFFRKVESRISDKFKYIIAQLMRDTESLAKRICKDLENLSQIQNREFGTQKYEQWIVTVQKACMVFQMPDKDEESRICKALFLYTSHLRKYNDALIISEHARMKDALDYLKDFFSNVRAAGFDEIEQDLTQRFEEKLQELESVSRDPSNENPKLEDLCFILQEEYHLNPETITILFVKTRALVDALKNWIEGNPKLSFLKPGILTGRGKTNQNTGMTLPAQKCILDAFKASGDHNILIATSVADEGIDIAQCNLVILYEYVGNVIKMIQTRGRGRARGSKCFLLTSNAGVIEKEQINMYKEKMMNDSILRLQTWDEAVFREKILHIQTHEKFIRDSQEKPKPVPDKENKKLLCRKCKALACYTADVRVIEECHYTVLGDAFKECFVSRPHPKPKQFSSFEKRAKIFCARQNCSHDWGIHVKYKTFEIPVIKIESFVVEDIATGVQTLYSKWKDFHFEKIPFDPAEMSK
Chain of UniProt P09668 (P09668 whole entry): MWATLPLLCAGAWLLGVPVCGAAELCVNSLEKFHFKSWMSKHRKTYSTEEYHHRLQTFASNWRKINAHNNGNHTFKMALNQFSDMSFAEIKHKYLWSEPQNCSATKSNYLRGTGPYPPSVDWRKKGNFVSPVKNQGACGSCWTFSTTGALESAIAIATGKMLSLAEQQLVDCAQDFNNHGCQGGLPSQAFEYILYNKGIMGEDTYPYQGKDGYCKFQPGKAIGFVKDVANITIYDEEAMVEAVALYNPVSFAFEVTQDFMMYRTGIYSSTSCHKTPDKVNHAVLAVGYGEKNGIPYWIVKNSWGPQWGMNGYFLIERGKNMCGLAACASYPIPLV
Chain of UniProt P14854 (P14854 whole entry, looked up): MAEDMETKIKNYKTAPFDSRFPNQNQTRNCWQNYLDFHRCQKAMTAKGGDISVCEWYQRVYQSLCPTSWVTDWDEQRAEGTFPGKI
Chain of UniProt O00571 (O00571 whole entry, looked up): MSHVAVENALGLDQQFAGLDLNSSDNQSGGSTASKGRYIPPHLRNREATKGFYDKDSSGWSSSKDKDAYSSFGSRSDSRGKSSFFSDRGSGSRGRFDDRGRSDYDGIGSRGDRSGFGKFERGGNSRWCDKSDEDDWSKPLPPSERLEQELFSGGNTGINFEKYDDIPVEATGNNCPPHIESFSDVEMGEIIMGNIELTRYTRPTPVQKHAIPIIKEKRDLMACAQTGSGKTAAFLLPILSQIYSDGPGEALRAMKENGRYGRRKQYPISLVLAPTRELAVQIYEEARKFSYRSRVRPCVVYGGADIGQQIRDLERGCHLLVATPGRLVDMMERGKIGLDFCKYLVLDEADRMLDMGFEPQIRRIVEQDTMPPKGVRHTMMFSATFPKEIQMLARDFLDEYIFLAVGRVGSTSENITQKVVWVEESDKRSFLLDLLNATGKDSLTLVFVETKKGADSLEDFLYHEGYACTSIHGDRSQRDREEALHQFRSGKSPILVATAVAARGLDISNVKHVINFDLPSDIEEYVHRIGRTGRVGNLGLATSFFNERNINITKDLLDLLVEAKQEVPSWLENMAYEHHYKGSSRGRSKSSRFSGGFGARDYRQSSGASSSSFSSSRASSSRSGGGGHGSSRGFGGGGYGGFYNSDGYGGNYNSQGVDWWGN
Chain of UniProt Q8TBM8 (Q8TBM8 whole entry, looked up): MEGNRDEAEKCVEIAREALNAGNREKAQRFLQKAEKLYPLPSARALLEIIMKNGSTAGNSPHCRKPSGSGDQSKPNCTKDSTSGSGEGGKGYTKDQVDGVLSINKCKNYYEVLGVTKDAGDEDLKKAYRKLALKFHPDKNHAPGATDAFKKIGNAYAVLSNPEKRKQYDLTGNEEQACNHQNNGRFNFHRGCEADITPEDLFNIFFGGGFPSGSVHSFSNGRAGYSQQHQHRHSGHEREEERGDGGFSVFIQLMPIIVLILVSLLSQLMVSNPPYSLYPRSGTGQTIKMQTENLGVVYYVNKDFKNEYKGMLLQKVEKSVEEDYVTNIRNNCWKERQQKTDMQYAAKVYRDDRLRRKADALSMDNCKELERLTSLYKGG
Chain of UniProt Q9H773 (Q9H773 whole entry): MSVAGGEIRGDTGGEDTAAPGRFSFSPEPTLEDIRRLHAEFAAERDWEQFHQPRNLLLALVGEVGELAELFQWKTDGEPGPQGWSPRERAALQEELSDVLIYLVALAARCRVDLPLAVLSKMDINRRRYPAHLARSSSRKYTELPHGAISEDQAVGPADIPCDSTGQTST

Target	probe-labelled cysteine peptide fold change (10 µM)	probe-labelled cysteine peptide fold change (50 µM)
CORO1A_P31146_332_RGLEVNKCEIAR (UniProt P31146)	-0.603	-0.342
DARS2_Q6PI48_202_MREYLCNLHGFVDIETPTLFKR (UniProt Q6PI48)	-0.272	-0.129
DMXL2_Q8TDJ6_62_HGNIQVSCVECSNQQGR (UniProt Q8TDJ6)	-0.159	-0.593
DNAJA1_P31689_271_RGEDLFMCMDIQLVEALCGFQK (UniProt P31689)	-0.021	0.281
DCAF10_Q5QP82_412_NSLEVVTPEVLGESDHGNCITSLQLHPK (UniProt Q5QP82)	0.152	-0.291
DOCK8_Q8NF50_590_IQFMCGEDASNAMPVIFGK (UniProt Q8NF50)	-0.02	0.209
DDX59_Q5T1V6_208_QQLGILVQGQEVTRPIIDFEHCSLPEVLNHNLKK (UniProt Q5T1V6)	-0.239	-0.182
DHX9_Q08211_608+612_KDKDDDGGEDDDANCNLICGDEYGPETR (UniProt Q08211)	-0.128	-0.345
DYNC1LI2_O43237_104_CNVWILDGDLYHK<|>DYNC1LI1_Q9Y6G9_117_CNVWILDGDLYHK (UniProt Q9Y6G9+O43237)	-0.0068	0.0237
DYNC1H1_Q14204_3573_WQASSLPADDLCTENAIMLK (UniProt Q14204)	-0.0171	-0.286
DUS3L_Q96G46_358_RHQCEDIFGVQLEGAFPDTMTK (UniProt Q96G46)	0.0341	0.0134
CTR9_Q6PD62_196_TNPGCPAEVR (UniProt Q6PD62)	-0.0355	0.0417
CPNE2_Q96FN4_265_DSVPLEFECINPK (UniProt Q96FN4)	-0.22	-0.165
DDX56_Q9NY93_185_SLLCHLPR (UniProt Q9NY93)	0.556	0.332
DLGAP5_Q15398_129_YRPDMPCFLLSNQNAVK (UniProt Q15398)	-0.299	-0.594
DIDO1_Q9BTC0_1449_MCADVR (UniProt Q9BTC0)	-0.0543	-0.242
DOK3_Q7L591_133_LADCVSVLPADGESCPR (UniProt Q7L591)	0.0537	0.00634
DYNC1H1_Q14204_4644_GVAVLCTE (UniProt Q14204)	0.0055	0.0643
DENR_O43583_44_VLYCGVCSLPTEYCEYMPDVAK (UniProt O43583)	-0.0798	-0.0802
DCP1A_Q9NPI6_39_QHDPYITSIADLTGQVALYTFCPK (UniProt Q9NPI6)	0.179	0.205
DECR2_Q9NUI1_22_HLFCPDLLR (UniProt Q9NUI1)	0.0413	-0.0816
DDX58_O95786_428_NTDEALDYICK (UniProt O95786)	0.0328	0.169
DECR2_Q9NUI1_53_HGCHTVIASR (UniProt Q9NUI1)	0.317	0.574
DNM2_P50570-3_427_CVDLVVSELATVIK (UniProt P50570)	-0.0402	0.0756
DDX42_Q86XP3_333_ELEPGDGPIAVIVCPTR (UniProt Q86XP3)	0.0933	0.0408
CTNNA1_P35221_772_TIADHCPDSACK (UniProt P35221)	-0.0482	-0.0902
DHX37_Q8IY37_616_LCVVATNVAETSLTIPGIK (UniProt Q8IY37)	-0.0366	0.0989

Target	probe-labelled cysteine peptide fold change (10 µM)	probe-labelled cysteine peptide fold change (50 µM)
DDX21_Q9NR30_539_TGVCICFYQHK (UniProt Q9NR30)	-0.0402	-0.0081
DDX6_P26196_324_VHCLNTLFSR (UniProt P26196)	0.158	0.183
DHRS9_Q9BPW9_60_GFHVIAACLTESGSTALK (UniProt Q9BPW9)	0.105	0.197
CPSF3_Q9UKF6_223_FCNTVHDIVNR (UniProt Q9UKF6)	-0.0667	-0.11
DDX28_Q9NUL7_360_LHCIMPHVK (UniProt Q9NUL7)	-0.061	0.0889
DENND3_A2RUS2_1094_DTSTSFLAFQLLPEEEQLWAACAGR (UniProt A2RUS2)	1.22	-0.0979
DDX17_Q92841_166+199_GGDVCPKPVFAFHHANFPQYVMDVLMDQHFTEPTPIQCQGFPLALSGR (UniProt Q92841)	-0.612	-0.604
CORO7_P57737_75_VAHLGCHSDLVTDLDFSPFDDFLLATGSADR (UniProt P57737)	0.031	0.0305
CPSF4_O95639_162_RVICVNYLVGFCPEGPSCK (UniProt O95639)	-0.292	0.0715
DHX15_O43143_774_IAPQYYDMSNFPQCEAKR (UniProt O43143)	-0.432	-0.211
DHX30_Q7L2E3_286_LSTLTLLWPCPMTFVAK (UniProt Q7L2E3)	-0.558	-0.944
CTNNA2_P26232_792_IALYCHQLNICSK (UniProt P26232)	-0.0111	0.118
DIAPH1_O60610_1227_AGCAVTSLLASELTK (UniProt O60610)	-0.0516	-0.221
DAXX_Q9UER7_106_AHSLFLASAEFCNILSR (UniProt Q9UER7)	0.442	1.38
DDX42_Q86XP3_382_ALQEGAEIVVCTPGR (UniProt Q86XP3)	0.0737	0.0996
DCTN1_Q14203_677_YEHALSQCSVDVYKK (UniProt Q14203)	-0.0153	0.149
CSMD2_Q7Z408-3_2_CDAHLR (UniProt Q7Z408)	-0.56	-0.972
DHRS7_Q9Y394_233_TELATYPGIIVSNICPGPVQSNIVENSLAGEVTK (UniProt Q9Y394)	-0.0824	0.0763
CUL4B_Q13620_248_YNLEELYQAVENLCSYK (UniProt Q13620)	0.033	0.163
DCLRE1C_Q96SD1_34_AYFLSHCHK (UniProt Q96SD1)	0.0604	-0.0702
CTSH_P09668_272_TGIYSSTSCHK (UniProt P09668)	0.223	-0.279
CRYBG1_Q9Y4K1_1404_ISSVQPICLDSFTGPR (UniProt Q9Y4K1)	0.199	-0.0158
DIAPH1_O60610_964_LQFSEQVENIKPEIVSVTAACEELR (UniProt O60610)	0.176	0.06
CRYL1_Q9Y2S2_141_QCIVAHPVNPPYYIPLVELVPHPETAPTTVDR (UniProt Q9Y2S2)	0.0328	-0.0222
DSTN_P60981_39_AVIFCLSADK (UniProt P60981)	-0.0558	-0.00534
DARS_P14868_130_IGSCTQQDVELHVQK (UniProt P14868)	0.0673	0.0472
DIAPH2_O60879_484_LDIDLTHLIDSCVNK (UniProt O60879)	0.0266	0.095

Target	probe-labelled cysteine peptide fold change (10 µM)	probe-labelled cysteine peptide fold change (50 µM)
DDX3X_O00571_128_WCDKSDEDDWSK (UniProt O00571)	-0.422	-0.388
CTNNBL1_Q8WYA6_370_VLDHAMIGPEGTDNCHK (UniProt Q8WYA6)	-0.0184	-0.103
DDX60L_Q5H9U9_502_CHVDEQSR (UniProt Q5H9U9)	-0.013	-0.526
DLD_P09622_484_VCHAHPTLSEAFR (UniProt P09622)	0.111	-0.123
DPP9_Q86TI2_184_TQCSGPR (UniProt Q86TI2)	-0.111	-0.073
DHCR24_Q15392_393_CLQQALHTFQNDIHVYPIWLCPFILPSQPGLVHPK (UniProt Q15392)	0.14	-0.425
DYNC1H1_Q14204_4438_QDLADVVQVCEGK (UniProt Q14204)	0.0826	0.0819
DOK3_Q7L591_323_LPELTRPQPCPLPR (UniProt Q7L591)	0.463	-0.185
DCTPP1_Q9H773_110_CRVDLPLAVLSK (UniProt Q9H773)	-0.361	-0.184
DDX24_Q9GZR7_599_SLVFANSISCIK (UniProt Q9GZR7)	0.479	0.567
DCAF10_Q5QP82_213_TLSEAHEDCVNNIR (UniProt Q5QP82)	0.0726	-0.0884
DNAJB14_Q8TBM8_77_KPSGSGDQSKPNCTK (UniProt Q8TBM8)	-0.262	-0.569
CSNK1A1_P48729_249_MSTPVEVLCK (UniProt P48729)	-0.305	-0.401
CUL4B_Q13620_297_CWQNHCR (UniProt Q13620)	0.0567	0.295
DTWD2_Q8NBA8_143_FSEERDPELSTVCR (UniProt Q8NBA8)	0.148	0.0336
DAZAP1_Q96EP5_63_DPNCVGTVLASR (UniProt Q96EP5)	0.186	0.402
DUSP23_Q9BVJ7_95_GEAVGVHCALGFGR (UniProt Q9BVJ7)	-0.00709	0.14
DMRT1_Q9Y5R6_105_CNLIAER (UniProt Q9Y5R6)	1.19	0.0204
CRIP1_P50238_56_TLTSGGHAEHEGKPYCNHPCYAAMFGPK (UniProt P50238)	-0.889	-1.02
CSTF2_P33240_62_GYGFCEYQDQETALSAMR (UniProt P33240)	-0.512	-0.471
DCTN4_Q9UJW0_280_CEHNLSKPEFNPTSIK (UniProt Q9UJW0)	0.246	0.175
DDX46_Q7L014_501_RGAEIIVCTPGR (UniProt Q7L014)	0.161	0.296
CYTH1_Q15438_323_EVEDSKKPNCFELYIPDNK (UniProt Q15438)	-0.213	-0.14
DDX41_Q9UJV9_540_ACDESVLMDLK (UniProt Q9UJV9)	-0.0247	-0.111
COX6B1_P14854_54_GGDISVCEWYQR (UniProt P14854)	-0.188	-0.269

From the supplement of paper PMC12067093, “Discovery and optimisation of a covalent ligand for TRIM25 and its application to targeted protein ubiquitination” (Chemical Science, 2025)
